Screens deposited in PubChem BioAssay by National Center for Advancing Translational Sciences (NCATS).
Sampled rows, rich in hits. Any-hit rate of the full collection: about 5%.
TbPYK inhibitor = blocks Trypanosoma brucei pyruvate kinase | Q57TT1 | TbPYK enzyme, Kinase-Glo Plus ATP luminescence, 45 min | Potency, µM (top dose mostly 76.8 µM), hits mostly inhibitors | 410,000 compounds, 0.12% hits; note: nearly all actives have a fitted effect of over 50% in size
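Luminescent Kinase-Glo Plus end-point after 45 min room-temperature reaction of T. brucei pyruvate kinase started with 130 uM ADP (final). Buffer TEA 50 mM pH 7.2 with KCl, MgCl2, BSA, Tween-20; titration-based qHTS with fitted concentration-effect curves.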
VACV mCherry inh = vaccinia inhibition (mCherry reporter) | Vaccinia virus mCherry reporter infection, fluorescence | Potency, µM (highest dose often 36.5 µM), actives largely listed as inhibitors | 310,000 compounds, 0.63% hits | AID 720579; calls by dose curve; tested in A549 cells; note: nearly all actives have a fitted effect of over 35% in size
HCMV antiviral = human cytomegalovirus inhibition; HFF cells, HCMV-luciferase reporter, 72 h; active compounds read low; activity change, negative = inhibition, % at 57.5 µM; 410,000 compounds, 4.5% hits; AID 1259415; in the data active = activity change below about -60%; inconclusive = no clear call, values can overlap the other calls; inactive = above about -39%
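Compounds were evaluated in HFFs infected with an HCMV luciferase reporter virus (MOI 1 PFU/cell). Luciferase in lysates collected 72 h post infection served as the replication measure.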
LmPK inh = inhibitors of Leishmania mexicana pyruvate kinase. 290,000 compounds, 0.37% hits. Potency, µM (top dose mostly 57.5 µM), usual class: inhibitors. purified LmPK, Kinase-Glo ATP luminescence, 1 h
Target sequence (Q27686 whole entry, looked up): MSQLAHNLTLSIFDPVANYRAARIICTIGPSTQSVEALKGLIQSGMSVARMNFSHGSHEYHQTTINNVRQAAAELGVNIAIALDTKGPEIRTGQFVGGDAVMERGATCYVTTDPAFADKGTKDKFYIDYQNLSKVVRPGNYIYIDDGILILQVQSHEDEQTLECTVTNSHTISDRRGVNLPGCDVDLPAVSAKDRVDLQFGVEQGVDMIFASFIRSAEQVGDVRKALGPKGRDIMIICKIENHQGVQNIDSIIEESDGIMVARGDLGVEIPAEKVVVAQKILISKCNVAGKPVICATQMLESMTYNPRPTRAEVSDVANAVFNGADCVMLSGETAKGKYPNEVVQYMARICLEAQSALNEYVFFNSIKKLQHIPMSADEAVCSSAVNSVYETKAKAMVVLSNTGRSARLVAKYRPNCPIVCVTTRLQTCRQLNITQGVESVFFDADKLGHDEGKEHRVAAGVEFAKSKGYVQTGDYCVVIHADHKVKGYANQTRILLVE
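Kinase-Glo luminescence read after 1 h RT reaction of 0.1 nM LmPK with 0.5 mM PEP and 0.1 mM ADP. Activity scaled between uninhibited and enzyme-free controls.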
VACV Venus inh = vaccinia inhibition (Venus reporter) | Vaccinia virus Venus reporter expression, fluorescence | Potency, µM (doses to about 36.5 µM), hits mostly inhibitors | 330,000 compounds, 0.46% hits | AID 720580; calls by dose curve; tested in A549 cells; note: nearly all actives have a fitted effect of over 30% in size
Each line names hits and unclear results; the compound was inactive in the other large screens; ! = a repeat was not active. Unless noted, calls come from the whole dose curve; as a rule, active = well fitted curve in the direction sought with a large enough effect; inconclusive = small, poorly fitted or top-dose-only effect, or another doubt; inactive = no such curve, though single readings can be large; an effect the other way counts as inactive or inconclusive.

O=C(/C=C/Nc1ccc(F)cc1F)c1ccco1	TbPYK inhibitor inconclusive, LmPK inh 10µM
CN(Cc1ccc(OC(F)F)cc1)C(=O)c1ccccc1Sc1ccccc1C#N	VACV mCherry inh inconclusive, HCMV antiviral -69 (no result: LmPK inh)
Cc1ccsc1C(=O)N1CCC1(C)C(=O)NCc1cccc2ccccc12 (stereo unspecified)	HCMV antiviral inconclusive (no result: LmPK inh)
N#Cc1cc2c(nc1SCC(=O)Nc1ccc(C(F)(F)F)cc1)C1CCN2CC1	HCMV antiviral -75 (no result: LmPK inh)
CNc1nc(Nc2ccc(C)cc2C)c2sccc2n1	HCMV antiviral -62.5 (no result: LmPK inh)
O=C(OCc1nc2ccccc2s1)c1ccccc1O	LmPK inh inconclusive
O=C(CN1c2cccc3cccc(c23)S1(=O)=O)NC1CCCCC1	none (no result: VACV mCherry inh, LmPK inh, VACV Venus inh)
CC1(C)CC(=O)c2c(Cc3ccccc3)noc2C1	HCMV antiviral inconclusive
O=C(Nc1cnn(Cc2ccc(Cl)c(Cl)c2)c1)C12CC3CC(CC(C3)C1)C2	VACV mCherry inh 18µM, VACV Venus inh inconclusive
O=C(O)c1ccc(N2C(=O)/C(=C/C=C/c3ccccc3)SC2=S)cc1	none (no result: VACV mCherry inh, VACV Venus inh)
Cc1c(C)c2ccc(OCC(=O)NCCN3CCOCC3)c(C)c2oc1=O	none
CCC(C)(C)c1ccc(OCCCC[n+]2cccc(C)c2C)c(C(C)(C)CC)c1	HCMV antiviral -97 (no result: VACV mCherry inh, VACV Venus inh)
CN1CCN(c2nc(N(C)C)oc(=O)c2C#N)CC1	none (no result: VACV mCherry inh, VACV Venus inh)
Cn1c(N)c(C(=O)CSc2ccc3c(c2)OCCO3)c(=O)n(C)c1=O	none (no result: VACV mCherry inh)
Cc1c(C(=O)N2CCCCC2)c(S(=O)(=O)N2CCC(C)CC2)c(C)n1C	HCMV antiviral active
Nc1nc2ccccc2n1C(=O)c1ccc(F)cc1	LmPK inh 25.1µM
COc1cc(N2C(=O)CC(=O)NC2=O)cc(OC)c1OC	none
CCSC1=NC2(CCN(C(=O)NC3CCCCC3)CC2)N=C1c1ccc(Cl)cc1	none (no result: LmPK inh)
CC(C)NC(=O)Nc1ccc2c(c1)C(=O)N([C@H](C)CO)C[C@H](C)[C@@H](CN(C)S(=O)(=O)c1ccccc1)OCCCC[C@@H](C)O2	none (no result: LmPK inh)
COc1cc(C(=O)Nc2cccc(-c3nc4ncccc4o3)c2C)cc(OC)c1OC	HCMV antiviral -106 (no result: VACV mCherry inh)
CCCCc1c(-c2ccccc2OC)ncn1CCc1ccc(Cl)cc1	VACV Venus inh inconclusive (no result: LmPK inh)
Cc1ccc(C)c(OCC(=O)O/N=C(\N)c2ccccn2)c1	none
COC(=O)c1cc(-c2ccc(NC(C)=O)cc2)nc2ccccc12	HCMV antiviral -68
COc1ccc(Nc2sc(C(=O)c3ccccc3)c(N)c2C(=O)Nc2cc(C)ccc2C)c(OC)c1	HCMV antiviral -74 (no result: LmPK inh)
CN(Cc1ccccn1)Cc1nc(Cc2ccccc2Cl)no1	HCMV antiviral inconclusive
COc1ccc(NS(=O)(=O)c2ccc3oc(=O)ccc3c2)cc1	none (no result: VACV mCherry inh, VACV Venus inh)
O=C(c1[nH]ncc1-c1ccccc1)C1CO1 (stereo unspecified)	none
Cc1cc(C(=O)N2CCCC(C(=O)c3cccc(C(F)(F)F)c3)C2)n[nH]1 (stereo unspecified)	none (no result: VACV mCherry inh, VACV Venus inh)
Nn1cnnc1N/N=C/c1ccc(Cl)cc1Cl	VACV mCherry inh 8.9µM, HCMV antiviral inconclusive, VACV Venus inh inconclusive
Cc1ccc(OCC(=O)N(C)CC(=O)Nc2ccc(F)cc2)c([N+](=O)[O-])n1	none
CN1CCN(C(c2ccc(C(F)(F)F)cc2)c2cc(Cl)c3cccnc3c2O)CC1 (stereo unspecified)	HCMV antiviral inconclusive (no result: TbPYK inhibitor, VACV mCherry inh, VACV Venus inh)
COc1ccc(-c2csc(N3CCC(C(N)=O)(N4CCCCC4)CC3)n2)cc1	VACV mCherry inh inconclusive, HCMV antiviral -81
COCCC1CCCCN1C(=O)c1cc(COc2cccc(C(C)=O)c2)on1 (stereo unspecified)	none
COc1ccc(OCCNc2cc(Cl)ccc2[N+](=O)[O-])cc1	HCMV antiviral -65.3
CC[C@@H](C)[C@H](NC(=O)OC(C)(C)C)c1nnc(S(=O)(=O)Cc2cc(C)ccc2C)o1	VACV Venus inh inconclusive (no result: VACV mCherry inh)
COc1cc(-c2n[nH]c(=S)n2-c2cccc(C(F)(F)F)c2)cc(OC)c1OC	TbPYK inhibitor inconclusive, LmPK inh inconclusive
Cn1ncc([N+](=O)[O-])c1C(=O)Nc1ccn(Cc2ccccc2F)n1	HCMV antiviral -62
COc1cc(/C=C2\SC(=O)NC2=O)ccc1Oc1ccc([N+](=O)[O-])cn1	HCMV antiviral -60
CCOc1ccccc1C1C2=C(COC2=O)Nc2cc3c(cc21)OCO3 (stereo unspecified)	VACV mCherry inh inconclusive, HCMV antiviral -94, VACV Venus inh inconclusive
NC(=O)C1(N2CCCCC2)CCN(c2nc(-c3ccccc3)cs2)CC1	VACV Venus inh inconclusive (no result: VACV mCherry inh)
O=C(COC(=O)/C=C/c1ccc(Cl)cc1Cl)Nc1cccc(S(=O)(=O)NC2=NCCC2)c1	HCMV antiviral -69.5 (no result: LmPK inh)
CCn1cc(/C=C/C(=O)Nc2ccn(Cc3c(F)c(F)cc(F)c3F)n2)cn1	TbPYK inhibitor inconclusive, HCMV antiviral -70
c1ccc(-c2nnc(-c3ccccn3)s2)nc1	TbPYK inhibitor inconclusive, LmPK inh 13µM
O=c1[nH]c(=O)n(C2CC(O)C(CO)O2)cc1I (stereo unspecified)	VACV mCherry inh 5µM, VACV Venus inh inconclusive (no result: LmPK inh)
COc1ccc(NC(=O)c2c(Nc3ccccc3)sc(C(=O)c3ccc(F)cc3)c2N)cc1	VACV mCherry inh inconclusive, HCMV antiviral -83, VACV Venus inh inconclusive
O=C(CN1CCCCC1)Nc1ccc(C(F)(F)F)cc1Cl	HCMV antiviral -70.4
O=C(Nc1nnc(SCc2ccc(Cl)cc2)s1)C1CCCO1 (stereo unspecified)	none (no result: HCMV antiviral)
CCc1ccc(N2C(=O)c3sc4nnc(-c5ccccc5)c(=O)n4c3C2=O)cc1	HCMV antiviral -77.2, LmPK inh inconclusive (no result: VACV mCherry inh)
NC(=S)N/N=C/c1cccc(/C=N/NC(N)=S)c1	none
CC1CCCN(S(=O)(=O)c2ccc(C(=O)Nc3nnc(-c4ccccc4Cl)o3)cc2)C1 (stereo unspecified)	HCMV antiviral -98.2
CC(C)N(C(=O)[C@H]1C[C@H](CC(=O)NCCC2=CCCCC2)C(=O)N2CCc3c([nH]c4cc(-c5ccco5)ccc34)[C@]12C)C(C)C	VACV mCherry inh 10µM, VACV Venus inh 11µM (no result: LmPK inh)
COCCCNC(=O)c1sc2nc(C)c(C(=O)Nc3ccc(C)cc3C)c(-c3ccc(Br)cc3)c2c1N	none (no result: LmPK inh)
Cc1cc(OCC(=O)Nc2ccccc2N2CCOCC2)c(C(C)C)cc1Cl	HCMV antiviral -66 (no result: VACV mCherry inh, LmPK inh, VACV Venus inh)
O=C(/C=C/Nc1ccc(F)cc1F)c1cccs1	TbPYK inhibitor inconclusive, LmPK inh 8.9µM
CC(=O)Nc1cc(-c2ccc(N3CCN(C)CC3)cc2)cn2c(-c3ccccc3)cnc12	HCMV antiviral -60.3 (no result: LmPK inh)
O=C(Cc1ccc(Br)cc1)NC1CCCc2ccccc21 (stereo unspecified)	none
CC(=O)c1cccc(NC(=O)NC2CCCc3ccccc32)c1 (stereo unspecified)	HCMV antiviral -70 (no result: VACV mCherry inh, VACV Venus inh)
C/C(=N/NC(=O)c1ccoc1C)c1ccc(NC(=O)C2CCCC2)cc1	none
